Measured values reported in PubChem BioAssay (EPA / NIEHS).
Records with an inconclusive call do not appear. Calls of active or inactive are those of the source. Rule for the calls, unless noted: active = hit-call score of the fitted dose curve at least 0.9, where 1 is the maximum; inconclusive = response in the unintended direction; inactive = score below 0.9.

What was measured:
[1] = target: Bile acid receptor (Homo sapiens) (UniProt Q96RI1); assay: ATG_FXR_TRANS: Attagene TRANS-FACTORIAL HepG2 Assay for Farnesoid X Receptor (FXR) (AID 2282979); details: HepG2 Attagene TRANS FXR-GAL4 reporter transcription;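 note: hits raise reporter mRNA above DMSO so AC50 marks FXR activation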
Chain of Bile acid receptor (Homo sapiens) (Q96RI1 whole entry, looked up, the tested form may be a part): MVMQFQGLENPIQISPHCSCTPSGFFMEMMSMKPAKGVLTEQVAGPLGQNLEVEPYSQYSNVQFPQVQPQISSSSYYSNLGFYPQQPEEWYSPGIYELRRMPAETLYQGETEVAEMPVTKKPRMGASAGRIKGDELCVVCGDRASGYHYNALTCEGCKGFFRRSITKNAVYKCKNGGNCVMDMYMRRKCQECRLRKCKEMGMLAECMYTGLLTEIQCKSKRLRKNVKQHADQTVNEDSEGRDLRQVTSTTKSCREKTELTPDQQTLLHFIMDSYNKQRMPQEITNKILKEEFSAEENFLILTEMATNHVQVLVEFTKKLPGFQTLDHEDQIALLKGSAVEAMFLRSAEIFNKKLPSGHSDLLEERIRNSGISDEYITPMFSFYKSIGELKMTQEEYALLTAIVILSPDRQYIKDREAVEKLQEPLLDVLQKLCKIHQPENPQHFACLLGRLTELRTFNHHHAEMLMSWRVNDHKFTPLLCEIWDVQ
In short: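 Transient transfection of HepG2 with multiplexed GAL4-UAS reporter units; exogenous FXR-GAL4 chimera. Dose 24 h → TriZol RNA → oligo(dT) RT → PCR, 6-FAM primer extension, HpaI cut → CE. Gain vs DMSO.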

[2] = target: Oxysterols receptor LXR-alpha (Homo sapiens) (UniProt Q13133); assay: ATG_LXRa_TRANS: Attagene TRANS-FACTORIAL HepG2 Assay for human Liver X Receptor alpha (LXRa) (AID 2282980); details: HepG2 Attagene TRANS reporter, LXRa transactivation
Chain of Oxysterols receptor LXR-alpha (Homo sapiens) (Q13133 whole entry, looked up, the tested form may be a part): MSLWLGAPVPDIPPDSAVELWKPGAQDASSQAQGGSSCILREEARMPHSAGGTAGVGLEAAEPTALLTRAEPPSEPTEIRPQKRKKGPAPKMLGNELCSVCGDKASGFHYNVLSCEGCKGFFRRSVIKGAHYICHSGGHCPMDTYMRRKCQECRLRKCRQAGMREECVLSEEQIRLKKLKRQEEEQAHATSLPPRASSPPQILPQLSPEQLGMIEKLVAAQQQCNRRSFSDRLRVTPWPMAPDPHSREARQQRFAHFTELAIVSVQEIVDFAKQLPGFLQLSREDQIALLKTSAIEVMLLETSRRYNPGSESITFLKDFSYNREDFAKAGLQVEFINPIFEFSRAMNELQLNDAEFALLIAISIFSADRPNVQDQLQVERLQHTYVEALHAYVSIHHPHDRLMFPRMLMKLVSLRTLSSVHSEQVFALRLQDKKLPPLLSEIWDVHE
In short: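 Transfect HepG2 with GAL4-UAS multiplex reporter constructs (TRANS format, chimeric receptor-GAL4); treat 24 h; extract RNA, reverse-transcribe, PCR-amplify, FAM-label, HpaI-digest; resolve fragments by capillary electrophoresis. Upward response vs DMSO.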

[3] = target: Oxysterols receptor LXR-beta (Homo sapiens) (UniProt P55055); assay: ATG_LXRb_TRANS: Attagene TRANS-FACTORIAL HepG2 Assay for human Liver X Receptor beta (LXRb) (AID 2282981); details: HepG2 Attagene TRANS GAL4-LXRb reporter, mRNA
Chain of Oxysterols receptor LXR-beta (Homo sapiens) (P55055 whole entry, looked up, the tested form may be a part): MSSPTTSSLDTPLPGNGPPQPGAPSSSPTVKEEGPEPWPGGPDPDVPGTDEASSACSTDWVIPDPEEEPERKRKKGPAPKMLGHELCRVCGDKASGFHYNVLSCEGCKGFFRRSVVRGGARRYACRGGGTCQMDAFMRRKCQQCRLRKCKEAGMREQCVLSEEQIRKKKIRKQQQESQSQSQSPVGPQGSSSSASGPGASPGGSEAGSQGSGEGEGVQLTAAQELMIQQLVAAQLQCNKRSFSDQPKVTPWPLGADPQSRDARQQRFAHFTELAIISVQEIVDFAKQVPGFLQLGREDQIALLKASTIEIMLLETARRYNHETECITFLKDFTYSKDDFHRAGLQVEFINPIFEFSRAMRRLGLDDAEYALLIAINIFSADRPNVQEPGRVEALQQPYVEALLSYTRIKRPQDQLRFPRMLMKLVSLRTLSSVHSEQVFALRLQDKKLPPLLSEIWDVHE
In short: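 Gain-of-signal mRNA reporter endpoint, DMSO as negative control. Transiently transfected HepG2 cells carrying the NR-Gal4 chimera and GAL4-UAS reporter units were treated 24 h; transcripts quantified by RT-PCR and capillary electrophoresis fluorescence.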

[4] = ATG_M_32_TRANS: Attagene TRANS-FACTORIAL HepG2 Assay for M32 Transcription Factor (Internal Marker) (AID 2282984); details: HepG2 Attagene TRANS M32 internal marker reporter
In short: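 Capillary electrophoresis of 6-FAM-labelled reporter fragments gives the signal; data fitted for gain over DMSO negative control. Source: HepG2 cells bearing transient multiple reporter transcription units, 24 h exposure.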

[5] = target: Nuclear receptor subfamily 4 group A member 2 (Homo sapiens) (UniProt P43354); assay: ATG_NURR1_TRANS: Attagene TRANS-FACTORIAL HepG2 Assay for human Nuclear Receptor Related Protein 1 (NURR1) (AID 2282985); details: HepG2 Attagene TRANS reporter, mRNA readout
Chain of Nuclear receptor subfamily 4 group A member 2 (Homo sapiens) (P43354 whole entry, looked up): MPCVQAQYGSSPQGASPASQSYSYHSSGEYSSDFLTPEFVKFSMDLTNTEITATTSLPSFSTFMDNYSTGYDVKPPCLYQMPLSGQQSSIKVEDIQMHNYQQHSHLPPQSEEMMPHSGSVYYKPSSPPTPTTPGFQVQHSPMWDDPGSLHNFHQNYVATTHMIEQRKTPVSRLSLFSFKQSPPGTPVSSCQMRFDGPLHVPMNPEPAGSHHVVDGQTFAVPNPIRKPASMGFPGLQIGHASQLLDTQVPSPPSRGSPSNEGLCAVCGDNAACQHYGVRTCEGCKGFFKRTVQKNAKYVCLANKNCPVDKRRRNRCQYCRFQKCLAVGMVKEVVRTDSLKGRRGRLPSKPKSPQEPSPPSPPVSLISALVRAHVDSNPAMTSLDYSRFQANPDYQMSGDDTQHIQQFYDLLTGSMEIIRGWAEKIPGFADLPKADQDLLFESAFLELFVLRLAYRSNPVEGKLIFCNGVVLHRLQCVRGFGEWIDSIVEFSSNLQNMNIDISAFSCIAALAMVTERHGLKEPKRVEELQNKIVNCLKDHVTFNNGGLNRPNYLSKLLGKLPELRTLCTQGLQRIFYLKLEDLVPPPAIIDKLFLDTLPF
In short: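 HepG2 / transient MRTU transfection / 24 h compound exposure / RT-PCR + CE fluorescence of reporter mRNA / gain-of-signal vs DMSO.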

[6] = target: Transcriptional activator Myb (Homo sapiens) (UniProt P10242); assay: ATG_Myb_CIS: Attagene CIS-FACTORIAL HepG2 Assay for human Myeloblastosis (Myb) Proto-Oncogene Transcription Factor (AID 2282986; active = hit-call score of the fitted dose curve at least 0.9, where 1 is the maximum; inactive = score below 0.9); details: HepG2 Attagene CIS-FACTORIAL Myb reporter transcription; actives raise or lower the signal
Chain of Transcriptional activator Myb (Homo sapiens) (P10242 whole entry, looked up): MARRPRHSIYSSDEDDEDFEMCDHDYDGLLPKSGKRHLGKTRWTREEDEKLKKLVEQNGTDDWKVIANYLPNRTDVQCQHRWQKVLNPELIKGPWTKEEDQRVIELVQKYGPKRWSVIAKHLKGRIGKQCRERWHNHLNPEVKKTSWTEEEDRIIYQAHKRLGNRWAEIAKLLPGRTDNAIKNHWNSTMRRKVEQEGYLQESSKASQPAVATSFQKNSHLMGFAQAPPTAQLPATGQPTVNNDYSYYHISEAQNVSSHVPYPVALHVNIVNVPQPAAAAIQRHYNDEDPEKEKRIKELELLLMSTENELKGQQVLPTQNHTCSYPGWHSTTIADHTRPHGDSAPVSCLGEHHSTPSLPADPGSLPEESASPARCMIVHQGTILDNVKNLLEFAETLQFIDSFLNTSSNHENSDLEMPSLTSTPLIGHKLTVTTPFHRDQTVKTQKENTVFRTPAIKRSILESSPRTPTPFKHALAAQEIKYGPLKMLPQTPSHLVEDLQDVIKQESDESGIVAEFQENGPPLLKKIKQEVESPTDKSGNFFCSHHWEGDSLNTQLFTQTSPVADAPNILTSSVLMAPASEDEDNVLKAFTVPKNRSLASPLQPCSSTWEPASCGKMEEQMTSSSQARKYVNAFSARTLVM
In short: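 HepG2 cells were transiently transfected with cis-regulated multiple reporter transcription units reflecting endogenous Myb activity, then exposed to compound for 24 hours. Reporter mRNA was measured by RT-PCR with capillary electrophoresis; bidirectional fitting versus DMSO baseline.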

[7] = target: Nuclear respiratory factor 1 (Homo sapiens) (UniProt Q16656); assay: ATG_NRF1_CIS: Attagene CIS-FACTORIAL HepG2 Assay for human Nuclear Respiratory Factor 1 (NRF1) Orphan Gene (AID 2282987; active = hit-call score of the fitted dose curve at least 0.9, where 1 is the maximum; inactive = score below 0.9); details: HepG2 NRF1 cis-element reporter, Attagene multiplex; actives raise or lower the signal
Chain of Nuclear respiratory factor 1 (Homo sapiens) (Q16656 whole entry, looked up): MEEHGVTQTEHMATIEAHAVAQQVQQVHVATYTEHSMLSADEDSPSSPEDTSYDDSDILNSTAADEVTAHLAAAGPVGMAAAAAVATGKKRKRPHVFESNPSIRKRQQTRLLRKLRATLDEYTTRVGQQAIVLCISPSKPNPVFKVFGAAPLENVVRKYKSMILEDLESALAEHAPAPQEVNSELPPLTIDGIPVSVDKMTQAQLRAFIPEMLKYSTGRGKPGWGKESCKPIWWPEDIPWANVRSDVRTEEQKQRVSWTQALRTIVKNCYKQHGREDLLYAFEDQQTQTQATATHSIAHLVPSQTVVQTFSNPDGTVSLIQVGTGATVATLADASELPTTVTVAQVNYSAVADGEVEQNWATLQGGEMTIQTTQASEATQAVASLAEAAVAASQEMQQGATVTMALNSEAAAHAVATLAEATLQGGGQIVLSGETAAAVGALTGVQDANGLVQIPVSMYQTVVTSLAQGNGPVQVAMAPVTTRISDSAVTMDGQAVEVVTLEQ
In short: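 HepG2 cells transiently transfected with multiple reporter transcription units under cis-regulatory promoter control, so endogenous transcription-factor activity is read. After 24 h compound exposure, reporter mRNA quantified by RT-PCR, fluorescent labelling, HpaI digestion and capillary electrophoresis; bidirectional fitting versus DMSO.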

[8] = ATG_M_06_TRANS: Attagene TRANS-FACTORIAL HepG2 Assay for M06 Transcription Factor (Internal Marker) (AID 2282983); details: HepG2 Attagene TRANS M06 internal marker reporter
In short: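 Transfect HepG2 with MRTUs → dose compounds 24 h → isolate RNA, oligo(dT) RT → PCR with reporter primers → 6-FAM primer extension → HpaI digest → CE fragment analysis. Positive direction vs DMSO.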

[9] = target: Hepatocyte nuclear factor 4-alpha (Homo sapiens) (UniProt P41235); assay: ATG_HNF4a_TRANS: Attagene TRANS-FACTORIAL HepG2 Assay for human Hepatocyte Nuclear Factor 4 alpha (HNF4a) (AID 2282982); details: HepG2 HNF4a transactivation reporter, mRNA readout
Chain of Hepatocyte nuclear factor 4-alpha (Homo sapiens) (P41235 whole entry, looked up, the tested form may be a part): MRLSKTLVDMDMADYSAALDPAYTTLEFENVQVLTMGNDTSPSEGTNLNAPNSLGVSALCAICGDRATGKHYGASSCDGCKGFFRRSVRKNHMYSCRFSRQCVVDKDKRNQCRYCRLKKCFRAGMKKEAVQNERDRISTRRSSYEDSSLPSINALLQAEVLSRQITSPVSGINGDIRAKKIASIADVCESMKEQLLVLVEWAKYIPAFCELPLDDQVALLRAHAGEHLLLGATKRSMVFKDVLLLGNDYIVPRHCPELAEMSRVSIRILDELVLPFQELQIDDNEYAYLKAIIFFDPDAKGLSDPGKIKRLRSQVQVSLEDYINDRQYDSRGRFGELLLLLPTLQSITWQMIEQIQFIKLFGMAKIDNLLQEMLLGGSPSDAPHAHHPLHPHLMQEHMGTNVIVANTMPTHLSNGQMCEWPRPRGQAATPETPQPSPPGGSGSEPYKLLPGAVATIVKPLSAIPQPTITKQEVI
In short: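 Gain-of-signal mRNA induction, relative to DMSO vehicle, was read after 24 h compound treatment of HepG2 cells bearing transfected GAL4-UAS reporters. Detection used RT-PCR, 6-FAM primer extension and capillary electrophoresis.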

Measured: AC50

CC(C)(C)C(=O)C=Cc1ccc(Cl)cc1
active: [2] 26.1 µM
not listed: [8] | [9]
inactive: all other assays above

COc1ccc([C@@H]2CC(=O)c3c(O)cc(O[C@@H]4O[C@H](CO[C@@H]5O[C@@H](C)[C@H](O)[C@@H](O)[C@H]5O)[C@@H](O)[C@H](O)[C@H]4O)cc3O2)cc1OC
inactive: [1] | [8] | [6] | [7]

COC(=O)c1ccccc1OC
inactive: [1] | [8] | [5] | [6] | [7]

NC(=O)N=NC(N)=O
not listed: [2] | [4]
inactive: all other assays above

CCOC(=O)NNc1nncc2ccccc12
not listed: [2] | [3] | [5]
inactive: all other assays above

C=COCCCC
inactive: [1] | [3] | [6] | [7]

Cc1ccc(OC(=O)CC(C)C)cc1
not listed: [2] | [6]
inactive: all other assays above

O=Cc1ccc(CO)o1
not listed: [2] | [3]
inactive: all other assays above

O=C(/C=C/C=C/c1ccc2c(c1)OCO2)N1CCCCC1
not listed: [2] | [3] | [9]
inactive: all other assays above

O=C1CCCCCN1SSN1CCCCCC1=O
not listed: [2]
inactive: all other assays above

O=c1n(CCO)c(=O)n(CCO)c(=O)n1CCO
not listed: [3] | [5] | [8]
inactive: all other assays above

Nc1ccc(-c2ccc(F)cc2)cc1
inactive: [1] | [9] | [4] | [6] | [7]

C=C(C)C(=O)OCC(C)C
inactive: [1] | [9] | [5] | [6] | [7]

Nc1cccc(C(F)(F)F)c1
not listed: [9]
inactive: all other assays above

C=CCCCCCCCCC(=O)OCCCC
not listed: [2] | [4] | [8]
inactive: all other assays above

O=C1C=CC(=O)O1
inactive: [1] | [2] | [8] | [7]

CC(C)(C)c1ccc(OC(=O)c2ccccc2O)cc1
not listed: [2] | [4] | [9]
inactive: all other assays above

NC(=O)c1ccccc1O
not listed: [2] | [4] | [5]
inactive: all other assays above

C/C=C\C/C=C/CCCCCCCCOC(C)=O
not listed: [2] | [3]
inactive: all other assays above

COC(=O)c1ccc2cc(C(=O)OC)ccc2c1
not listed: [1]
inactive: all other assays above

CC(C)=CCC/C(C)=C\C#N
not listed: [1]
inactive: all other assays above

CC(=O)OCc1ccco1
inactive: [2] | [8] | [4] | [6] | [7]

C=CC(=O)NC(C)(C)CS(=O)(=O)O
inactive: [2] | [9] | [4] | [6] | [7]

CCCCCC(C)O (stereo not given)
not listed: [1] | [4] | [5]
inactive: all other assays above

Nc1ccc(N)c(Cl)c1
inactive: [1] | [5] | [6]

Cc1cc(C)c(C)c(O)c1
not listed: [1] | [9]
inactive: all other assays above

COc1cc(C)ccc1C(C)C
not listed: [1] | [3] | [4]
inactive: all other assays above

CO[Si](OC)(OC)c1ccccc1
inactive: [2] | [9] | [8] | [7]

OCCc1ccncc1
inactive: [2] | [9] | [8] | [7]

CCc1ccc2c(c1)C(=O)c1ccccc1C2=O
inactive: [2] | [3] | [8] | [5] | [7]

CCCOCCOCCOCCO
inactive: [2] | [3] | [6] | [7]

CC1=CC[C@H](C(C)C)C=C1
inactive: [2] | [3] | [9] | [5]

CCCc1ccc(OC)cc1
inactive: [2] | [9] | [4] | [6] | [7]

CN(C)c1ccc(C(=N)c2ccc(N(C)C)cc2)cc1
active: [4] 106 µM
not listed: [1]
inactive: all other assays above

COC=O
not listed: [1] | [3] | [5]
inactive: all other assays above

Cc1ccc2c(c1)C(=O)c1ccccc1C2=O
not listed: [1] | [4]
inactive: all other assays above

CCN(Cc1cccc(S(=O)(=O)O)c1)c1ccc(C(=C2C=CC(=[N+](CC)Cc3cccc(S(=O)(=O)[O-])c3)C=C2)c2ccccc2)cc1
not listed: [1]
inactive: all other assays above

CC=C1CC2C=CC1C2 (stereo not given)
not listed: [1] | [8] | [9]
inactive: all other assays above

COCCCOCCCOC
not listed: [1] | [5] | [8]
inactive: all other assays above

Cc1ccccc1C
not listed: [1]
inactive: all other assays above

CCCNC(=O)NS(=O)(=O)c1ccc(Cl)cc1
inactive: [2] | [8] | [4] | [6] | [7]

C1=Cc2ccccc2C1
inactive: [2] | [3] | [8] | [6] | [7]

CC(C)(C)c1ccc(-c2ccc(C(C)(C)C)cc2)cc1
not listed: [1] | [5]
inactive: all other assays above

C1CN(SSN2CCOCC2)CCO1
not listed: [1] | [3] | [8]
inactive: all other assays above

CN1C(=O)N(C)C(O)C1O (stereo not given)
inactive: [2] | [9] | [6]

CCCCCCCCCCOS(=O)(=O)O
inactive: [1] | [6] | [7]

O=C(Nc1ccccc1SSc1ccccc1NC(=O)c1ccccc1)c1ccccc1
not listed: [1] | [8]
inactive: all other assays above

N[C@H]1C(O)O[C@H](CO)[C@H](O)[C@@H]1O (stereo not given in full)
inactive: [2] | [3] | [8] | [7]

Cc1ccc(N/N=c2\c(=O)cc/c(=N/Nc3ccc(S(=O)(=O)O)cc3)c2=O)c(C)c1
not listed: [1] | [3] | [9]
inactive: all other assays above

O=C(O)C(c1ccc(Cl)cc1)c1ccc(Cl)cc1
inactive: [2] | [9] | [6] | [7]

[Cl][In]([Cl])[Cl]
not listed: [1] | [3] | [4]
inactive: all other assays above

CC1=CC[C@H]2C[C@@H]1C2(C)C
not listed: [1] | [8] | [9]
inactive: all other assays above

CC=CC(F)(F)C(F)(F)C(F)(F)F
not listed: [1] | [4] | [6]
inactive: all other assays above

O=C1C(N(CO)C(=O)NCO)N(CO)C(=O)N1CO (stereo not given)
not listed: [1] | [3] | [8]
inactive: all other assays above

COc1ccc(C(Cl)=C(c2ccc(OC)cc2)c2ccc(OC)cc2)cc1
not listed: [1] | [4] | [7]
inactive: all other assays above

CCN(CCO)c1cccc(C)c1
inactive: [1] | [4] | [5] | [7]

CCCCCCCCCCCCCCCC[n+]1ccccc1
active: [9] 19.8 µM | [7] 14.7 µM
not listed: [1] | [5]
inactive: all other assays above

CCO[Si](CCCN=C=O)(OCC)OCC
not listed: [1]
inactive: all other assays above

C=C[Si](OC(C)=O)(OC(C)=O)OC(C)=O
inactive: [2] | [3] | [4] | [6]
